Screening data as filed in PubChem.
NIH3T3 tox – Cytotoxic Profiling in NIH 3T3 Cell Line of Diverse Libraries Using Quantitative High-Throughput Screening; NIH 3T3 viability, CellTiter-Glo ATP luminescence, 48-72 h; 4.3% of 94,000 active; Potency, µM (highest dose often 96.7 µM), inactives show at the top dose activity change, negative = cytotoxicity, usual class: inhibitors; note: nearly all actives have a fitted effect of over 55% in size
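ATP-dependent luminescence (CellTiter-Glo) served as the viability signal for NIH 3T3 cells treated with compound for 48 or 72 hr at 37 °C.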
Luciferase inh – Firefly luciferase inhibition profiling of diverse chemical library using quantitative high-throughput screening. AID 1347043, 2019. Potency, µM (highest dose often 115 µM), most hits filed as inhibitors. 2.5% of 76,000 active. purified P. pyralis luciferase, luminescence, biochemical; note: nearly all actives have a fitted effect of over 65% in size
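FLuc 10nM, D-luciferin 10uM, ATP 10uM, Mg acetate 10mM, Tris acetate pH 7.5, Tween/BSA; cpd qHTS; enzyme added last; CCD luminescence.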
HEK293 tox – Cytotoxic Profiling in HEK 293 Cell Line of Diverse Libraries Using Quantitative High-Throughput Screening; HEK 293 viability, ATP luminescence (CellTiter-Glo), 48-72 h; Potency, µM (doses to about 115 µM), without a hit: at the top dose activity change, negative = cytotoxicity, actives largely listed as inhibitors; 6.6% of 94,000 active; note: nearly all actives have a fitted effect of over 60% in size
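Luminescence from cellular ATP, measured with CellTiter-Glo, indicates HEK 293 viability. Cells plated at 250 cells/well are treated with compound for 48 or 72 hr at 37 degree Celsius before reagent addition.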
NPR1 antag – Natriuretic polypeptide receptor (hNpr1) antagonism - Primary qHTS. HEK293 hNpr1 GloSensor cGMP, ANP-stimulated luminescence. Potency, µM (doses to about 46.3 µM), inactives show top-dose activity change, negative = inhibition, usual class: inhibitors. 1.6% of 76,000 active; calls by dose curve; note: nearly all actives have a fitted effect of over 60% in size
Target sequence (P16066 whole entry, looked up): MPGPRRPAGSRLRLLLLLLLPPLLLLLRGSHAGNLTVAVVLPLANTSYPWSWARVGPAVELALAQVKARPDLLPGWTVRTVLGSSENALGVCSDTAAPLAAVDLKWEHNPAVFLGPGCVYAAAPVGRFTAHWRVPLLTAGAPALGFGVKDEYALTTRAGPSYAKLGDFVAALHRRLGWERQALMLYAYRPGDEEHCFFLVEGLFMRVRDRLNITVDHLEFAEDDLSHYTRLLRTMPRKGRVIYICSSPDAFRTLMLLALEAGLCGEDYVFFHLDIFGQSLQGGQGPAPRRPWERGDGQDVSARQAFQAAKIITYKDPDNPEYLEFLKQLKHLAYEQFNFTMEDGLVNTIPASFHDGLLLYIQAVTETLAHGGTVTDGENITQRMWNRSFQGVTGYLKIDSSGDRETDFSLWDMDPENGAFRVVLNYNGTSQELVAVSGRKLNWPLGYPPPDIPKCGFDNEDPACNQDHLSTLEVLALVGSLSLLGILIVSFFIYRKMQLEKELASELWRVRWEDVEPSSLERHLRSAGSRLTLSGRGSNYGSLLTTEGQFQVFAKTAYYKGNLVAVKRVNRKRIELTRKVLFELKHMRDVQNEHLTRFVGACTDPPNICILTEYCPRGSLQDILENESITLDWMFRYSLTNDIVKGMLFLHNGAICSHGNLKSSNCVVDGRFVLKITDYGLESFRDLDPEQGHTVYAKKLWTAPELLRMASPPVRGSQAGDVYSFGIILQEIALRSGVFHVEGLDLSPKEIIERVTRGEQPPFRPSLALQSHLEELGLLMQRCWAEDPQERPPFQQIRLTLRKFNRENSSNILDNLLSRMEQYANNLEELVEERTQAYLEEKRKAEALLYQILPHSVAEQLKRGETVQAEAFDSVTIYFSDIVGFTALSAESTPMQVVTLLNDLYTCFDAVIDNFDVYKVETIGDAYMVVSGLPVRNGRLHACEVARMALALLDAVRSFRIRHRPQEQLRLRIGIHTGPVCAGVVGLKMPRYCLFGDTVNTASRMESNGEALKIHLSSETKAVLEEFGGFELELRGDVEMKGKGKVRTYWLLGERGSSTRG
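HEK293 cells stably expressing human Npr1 and cGMP GloSensor pGS-40F, loaded 2 h with 2% GloSensor reagent, given compound 30 min at room temperature. Luminescence read before and 20 min after 0.1 nM hNppA.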
Starred values were filed as active, the others as inactive; i = inactive; u = inconclusive; x = no result shown; [ ] = dose if it differs, or a comment. This is a sample that favours compounds with a hit; in the whole collection about 11% have one here. Unless noted, calls come from the whole dose curve; as a rule, active = well fitted curve in the direction sought with a large enough effect; inconclusive = small, poorly fitted or top-dose-only effect, or another doubt; inactive = no such curve, though single readings can be large; an effect the other way counts as inactive or inconclusive. % is set by controls: 0 for no effect and ±100 for the full control effect; potency is the fitted concentration of half-maximal effect.

SMILES | NIH3T3 tox | Luciferase inh | HEK293 tox | NPR1 antag
O=C1NCc2ccccc2CC12CCCCN2Cc1ccc(CO)o1 (centres undefined) | -13% | x | -14% | x
CCN(CC)C(=O)CC[C@@H]1CNC(=O)[C@@H]2C[C@H](NCc3cccs3)CN12 | u | i | 2%[172 µM] | -2%[70.6 µM]
CCCOC(=O)N1CCC(C(=O)Nc2cccc(-c3cccc(F)c3)c2)CC1 | u | i | 45µM* | u
COc1ccccc1Nc1ncc2c(n1)CN(C(=O)c1ccc(Cl)cc1)CCN2 | u | i | u | -30%[70.6 µM]
Cc1ccc(-c2cc3c(ccn3Cc3cccnc3)c(C3=CCOCC3)n2)cn1 | u | i | 45µM* | -1%[70.6 µM]
CC(=O)Nc1cc(C2CC2)nn1C | 5% | x | 3% | x
CCCCNC(=O)c1cccc2c1CCN2C(=O)Nc1ccc(C)cc1 | u | u | u | 1.4µM*
CC(=O)N1Cc2ccccc2OC2(CCN(C(=O)c3ccc4[nH]ccc4c3)CC2)C1 | -10% | x | -18% | x
CCOC(=O)C1CCN(C(=O)CC(c2ccc(OC)c(OC)c2)c2c[nH]c3c(CC)cccc23)CC1 (centres undefined) | u | i | 79µM* | 3%
O=C(c1ccccc1F)N1CCN(C(=O)c2nnn3c2COC(c2ccccc2)C3)CC1 (centres undefined) | -9% | i | u | -11%
C=CCc1ccccc1OCCN(C)Cc1nc(C)ccc1O | u | i | u | 0%
COc1ncccc1-c1nccc2c(=O)cc(N(C)C3CCOCC3)oc12 | u | i | -18%[172 µM] | -4%[70.6 µM]
CC1(c2ccccc2)N(Cc2cccnc2)C(=O)OC12CCN(C(=O)c1ccc(F)cc1)CC2 (centres undefined) | u | i | i | 0%
O=C(C[C@@H]1CCNC[C@@H]1Cc1cc(-c2ccc(F)cc2)on1)NCc1ccc(F)cc1 | 40µM* | i | 79µM* | -4%[70.6 µM]
Cc1nn(C)c2nc(N3C[C@@H]4CCN(C)[C@@H]4C3)sc12 | -4% | i | -26% | 6%
COc1ccc(-c2cc(-c3cccc(OC)c3OC)cn3cncc23)cc1 | u | u | 89µM* | 0%[70.6 µM]
CC1(c2noc(-c3ccccn3)n2)CCN(C(=O)CCCc2nc3ccccc3s2)CC1 | u | i | 40µM* | u
O=C(NCc1ccc(F)cc1)c1ccc2oc(-c3ccccn3)nc2c1 | -19% | x | -14% | x
COc1ccc(-n2cc(CN3CCCC(CO)C3)c(-c3cccc(F)c3)n2)cc1 (centres undefined) | u | u | u | 2%
Cc1cc(C)cc(-c2ccc(CN3CCCC(NC(=O)Nc4ccc(Cl)cc4)C3)cc2)c1 (centres undefined) | -14% | x | -4% | x
CCN1CCC2(Cc3ccccc3CN(S(C)(=O)=O)C2)C1 (centres undefined) | 3%[138 µM] | x | -16%[172 µM] | x
CC(=O)N1CCC(N2C[C@H](O)C[C@H]2c2nc(-c3cccc(C)c3)no2)CC1 | u | 20µM* | u | -8%[70.6 µM]
CCC(=O)N1CCN(c2nc3c(s2)CC(C(=O)Nc2ccc(F)cc2)CC3)CC1 (centres undefined) | 32µM* | i | 13µM* | u
COc1ccc(C2Cn3nnc(C(=O)N4CCN(C(=O)c5c(F)cccc5F)CC4)c3CO2)cc1 (centres undefined) | u | i | u | -2%
COc1ccc(-c2nccc3c(=O)cc(N(C)C)oc23)cn1 | 50µM* | i | i | 2%[70.6 µM]
SMILES | NIH3T3 tox | Luciferase inh | HEK293 tox | NPR1 antag
Cc1cccc(C)c1-c1nnc2ccc(C(=O)NCc3ccccc3)cn12 | u | x | -23%[172 µM] | x
Oc1ccccc1CN1CCNc2cnc(Nc3ccccc3)cc2C1 | u | i | u | u
CNC(=O)C1(C)CN(Cc2ccccc2)Cc2ccc(Nc3ccccc3)nc21 (centres undefined) | u | u | 79µM* | u
Cc1noc2c(-c3cccc(CO)c3)cc(-c3cccc(C(F)(F)F)c3)nc12 | 25µM* | i | 45µM* | -3%[70.6 µM]
CS(=O)(=O)N1CCC(OC2CCN(C(=O)Nc3ccc(F)cc3)CC2)CC1 | -9% | i | 1% | 0%
Cn1cccc1CN1CCC2(CC1)C(=NC1CCCC1)NC(=O)N2c1cc(F)cc(F)c1 | i | x | i | x
CN(C)CCNC(=O)c1nc2nc(-c3ccccc3)c(-c3cccc(CO)c3)cc2n1C | u | i | u | -1%[70.6 µM]
Cn1ccnc1CN1C(=O)CO[C@H](c2ccc(NC(=O)COc3ccccc3)cc2)[C@H]1CO | -26% | u | -26% | 1%
Cc1nc(-c2cccc(Cl)c2)n(CC(=O)Nc2cccc(C(C)C)c2)c(=O)c1CCO | 25µM* | i | u | -8%
COC(=O)c1ccccc1NC(=O)N1CCC[C@@H](O)[C@H](NC(=O)c2ccc(OCc3c(C)noc3C)cc2)C1 | 40µM* | i | u | -4%
CN(Cc1ccccc1)C(=O)C[C@@H]1CCNC[C@@H]1Cc1cc(COc2ccccc2)on1 | 28µM* | i | 50µM* | -20%[70.6 µM]
Cc1ccccc1C(=O)N1CCC2(CC1)CC(c1cccc(C(F)(F)F)c1)=NO2 | u | x | 32µM* | x
COc1ccc(F)cc1-c1cccc(C(=O)NCCNC(=O)c2cccnc2)c1 | 35µM* | x | u | x
O=C(NC1CCCC1)N1CCCN(c2ccc3nnc(-c4ccccc4)n3n2)CC1 | u | x | -18% | x
O=C(NCCOc1ccccc1)c1ccc2c(c1)OCCN(CCC(F)(F)F)C2 | -28%[138 µM] | 40µM* | u | -10%[70.6 µM]
COc1ccc(CN2CCC3(C2)C(=NC2CCCC2)NC(=O)N3c2cccc(OC)c2)cc1 (centres undefined) | -21% | x | u | x
O=[S+]([O-])(Nc1cccnc1)c1ccc2c(c1)OCCN(Cc1cncc(F)c1)C2 | 45µM* | i | -9%[172 µM] | 6%[70.6 µM]
COc1ccccc1-c1cc(C(=O)Nc2cccc(C(F)(F)F)c2)c2cnn(C)c2n1 | u | x | 14µM* | x
c1ccc2oc([C@H]3CCN(C4CCOCC4)C3)nc2c1 | i | 79µM* | -13%[230 µM] | -3%[70.6 µM]
CC(C)c1nc2c(c(-c3ccc(O)cc3)n1)CCN(Cc1cccc3ccccc13)CC2 | u | i | 25µM* | u
CC(C)CCN1C[C@@H]2[C@H](C1)N(CCOc1ccccc1)C(=O)C(C)(C)[S+]2(=O)[O-] | u | i | 112µM* | 5%[70.6 µM]
COc1cccc(-c2cccc(C(=O)N3CCN([S+](=O)([O-])c4ccccc4)CC3)c2)c1 | u | x | 35µM* | x
COc1cccc(CNC(=O)C2CCCCC(=O)N2Cc2ccccc2)c1 (centres undefined) | -19% | x | -20% | x
O=C(Nc1cccnc1)[C@@H]1C[C@@H](c2ccc(F)cc2)N(CCOc2ccccc2)C1 | 89µM* | i | u | u
CCN(Cc1ccccc1)c1ncncc1-c1nc(-c2ccccc2)no1 | u | i | 79µM* | -24%
Cc1ccc(NC(=O)c2ccc3c(c2)N(C)C2CCCCN2C3=O)cc1 (centres undefined) | -26% | 40µM* | u | 0%
O=C(Nc1ncc(-c2ccccc2)c2c1OCC2)C1CCOCC1 | u | i | u | -1%[70.6 µM]
COc1ccccc1-c1nc(-c2c(C)noc2C)cc2[nH]c(C)cc12 | 25µM* | i | u | -14%[70.6 µM]
COCCn1ccc2c(C3=CCOCC3)nc(-c3cccc(CO)c3)cc21 | 13µM* | i | u | 3%[70.6 µM]
